# Reference: the supplement of paper PMC7156485
# ± gives the standard deviation of the averaged measurements.
# Tests used:
# Conditions in all cases: concentration: 10 µM; 24 h
# HCC1569 [1] = assay: cell number relative to DMSO (% of DMSO); higher = more cells (less growth inhibition / toxicity)
# Outline: (§1)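 Compounds were applied at 10 µM for 24 h at 37 °C, in triplicate, to HCC1569 and TDF cells. The cells were then fixed and stained for H1.0, and nuclei were counterstained with DAPI. Nuclear H1.0 intensity or cell number is reported relative to the plate control as a percent, taking the median of replicates. Smoothing for positional effects was applied to HCC1569 values only.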
# TDF [2] = assay: as above
# Outline: as §1
# TDF [3] = assay: H1.0 immunofluorescence intensity relative to DMSO (% of DMSO); higher = stronger H1.0 induction, active = 120 or more
# Outline: as §1
# HCC1569 [4] = assay: H1.0 immunofluorescence intensity relative to DMSO (% of DMSO); higher = stronger H1.0 induction, active = 140 or more
# Outline: as §1
# 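Wherever H1.0 immunofluorescence intensity relative to DMSO is given: TDF is a line of transformed human dermal fibroblasts of mesenchymal origin.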
# 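Wherever cell number relative to DMSO is given: TDF denotes transformed human dermal fibroblasts of mesenchymal origin.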
Compound,cell number (HCC1569 [1]),cell number (TDF [2]),H1.0 immunofluorescence intensity (TDF [3]),H1.0 immunofluorescence intensity (HCC1569 [4])
O=C(O)CCC(=O)N1CCC[C@H]1C(=O)O [N-Succinyl-L-proline],99.6,100,102 (inactive),104 (inactive)
COc1ccc2cc1Oc1ccc(cc1)CC1c3cc(c(OC)cc3CCN1C)Oc1c(OC)c(OC)cc3c1C(C2)N(C)CC3 (stereo unspecified) [Isotetrandrine],97.9,83.8,111 (inactive),103 (inactive)
CN1CCN2c3ccccc3Cc3ccccc3C2C1.Cl (stereo unspecified) [Mianserin hydrochloride],105,101,95.5 (inactive),98.4 (inactive)
Br.CN1CCc2c(cc(O)c(O)c2Cl)C(c2cccc(Cl)c2)C1 (stereo unspecified),89.6,81.1,91.9 (inactive),112 (inactive)
C=CC(C)(C=Cc1ccc(O)cc1)CCC=C(C)C (stereo unspecified) [Bakuchiol],84.7 ± 3.6,91.2 ± 4.6,97.7 (inactive),96.8 (inactive)
CC(C)CCN1c2nc(Nc3cc(F)c(O)c(F)c3)ncc2N(C)C(=O)C1C (stereo unspecified),65,29.6,131 (active),148 (active)
NC(=O)c1ccc2nc(-c3ccc(Oc4ccc(Cl)cc4)cc3)[nH]c2c1 [Chk2 Inhibitor II],97.4,100,91.4 (inactive),132 (inactive)
CCn1ccnc1CC1COc2ccccc2O1.Cl (stereo unspecified) [Imiloxan hydrochloride],103,105,88 (inactive),100 (inactive)
CCC=CCC=CCC=CCC=CCC=CCCC(=O)OC(COCCCCCCCCCCCCCCCC)COP(=O)([O-])OCC[N+](C)(C)C (stereo unspecified),105,107,94.3 (inactive),99.4 (inactive)
CN(C)CCCCSC(=N)N.Cl.Cl,99.3,106,93.8 (inactive),102 (inactive)
O=C1CN2Cc3c(ccc(Cl)c3Cl)NC2=N1 [Anagrelide],103,110,92.9 (inactive),98.7 (inactive)
O=C1OC(=CBr)CCC1c1cccc2ccccc12 (stereo unspecified) [Bromoenol lactone],97.3,100,94.5 (inactive),112 (inactive)
CC(C)(C)c1ccc(S(=O)(=O)C=CC#N)cc1,50.3,92.1,98.3 (inactive),135 (inactive)
O=c1c(O)c(-c2ccc(O)c(O)c2)oc2cc(O)ccc12 [Fisetin],95.8,95.8,96 (inactive),101 (inactive)
NC(=O)c1ncn(C2OC(CO)C(O)C2O)n1 (stereo unspecified) [Ribavirin],97.5 ± 3,105 ± 3.3,94.5 (inactive),112 (inactive)
CC(C)C(=O)Nc1ccc([N+](=O)[O-])c(C(F)(F)F)c1 [Flutamide],81.3 ± 22,66.1 ± 48,112 (inactive),135 (inactive)
CC(C)NCC(O)c1ccc(O)c(O)c1.O=C(O)C(O)C(O)C(=O)O (stereo not drawn) [S(+)-Isoproterenol (+)-bitartrate],105,97.6,91.8 (inactive),93.4 (inactive)
CC1C=CC=CC=CC=CC=CC=CC=CC(OC2OC(C)C(O)C(N)C2O)CC2OC(O)(CC(O)CC(O)C(O)CCC(O)CC(O)CC(=O)OC(C)C(C)C1O)CC(O)C2C(=O)O (stereo unspecified) [Amphotericin B],97.4,89.9,105 (inactive),83.9 (inactive)
Cl.Cl.c1cnc(N2CCN(Cc3ccc4c(c3)OCO4)CC2)nc1 [Piribedil.2HCl],100,98.2,92 (inactive),107 (inactive)
O=C(O)C=Cc1ccc(O)c(O)c1 [Caffeic Acid],99.9,115,87.2 (inactive),84.5 (inactive)
"COC1=CC(=O)CC(C)C12Oc1c(Cl)c(OC)cc(OC)c1C2=O (single isomer, unassigned; (+)) [(+)-Griseofulvin]",100,108,99.2 (inactive),95.6 (inactive)
CC(=O)OC1CCC2(C)C(C1)C(OC(C)=O)CC1C2CC2C3CN4CC(C)CCC4C(C)C3CCC21O (stereo unspecified) [Diacetylkorseveriline],101,109,96.2 (inactive),95.1 (inactive)
Cl.O=C(OCCN1CCOCC1)C1(c2ccccc2)CCCCC1,99.8,111,90.5 (inactive),94 (inactive)
"COc1cc2c3cc1Oc1cc(ccc1O)CC1c4c(cc(OC)c(O)c4Oc4ccc(cc4)CC3N(C)CC2)CC[N+]1(C)C.Cl.[Cl-] (single isomer, unassigned; (+)) [(+)-Tubocuraraine chloride]",108,109,93.2 (inactive),99.2 (inactive)
C[C@H](C#Cc1ccc(Cc2ccc(F)cc2)s1)N(O)C(N)=O,98,92,100 (inactive),99.7 (inactive)

Compound,cell number (HCC1569 [1]),cell number (TDF [2]),H1.0 immunofluorescence intensity (TDF [3]),H1.0 immunofluorescence intensity (HCC1569 [4])
CN1C2CCC1CC(OC(=O)c1c[nH]c3ccccc13)C2 (stereo unspecified) [Tropisetron],102,92.9,101 (inactive),112 (inactive)
O=c1[nH]c2cc(Cl)ccc2c(O)c1-c1cccc(Oc2ccccc2)c1,108,94.2,91.7 (inactive),88.2 (inactive)
CC1CC2C(C(O)CC3(C)C2CCC3(O)C(=O)CO)C2(C)C=CC(=O)C=C12 (stereo unspecified) [Methylprednisolone],99.4,102,88.6 (inactive),114 (inactive)
CCCCCCCCCCCCCCCCC(=O)O [Heptadecanoic acid],99.9,94.9,103 (inactive),103 (inactive)
O=C(CCCc1ccc(-c2ccccc2F)cc1)Nc1ccc(O)cc1 [MK2a Inhibitor],79,11.1,157 (active),129 (inactive)
C[N+](C)(C)CC(O)CC(=O)[O-].Cl (racemic),102,120,97.1 (inactive),90.1 (inactive)
CS(=O)(=O)O.NC(=NC(=O)c1nc(Cl)c(N)nc1N)Nc1ccccc1 [Phenamil methanesulfonate],103,116,88.9 (inactive),96.1 (inactive)
NCCC(O)(P(=O)([O-])O)P(=O)([O-])O.O.O.O.O.O.[Na+].[Na+] [Pamidronate.2Na.5H2O],101,96.8,95 (inactive),107 (inactive)
COc1ccc(C=CC(=O)Nc2ccccc2C(=O)O)cc1OC [Tranilast],99.2 ± 2.1,103 ± 4.7,92.9 (inactive),102 (inactive)
COC(C(=O)C(O)C(C)O)C1Cc2cc3cc(OC4CC(OC5CC(O)C(O)C(C)O5)C(O)C(C)O4)c(C)c(O)c3c(O)c2C(=O)C1OC1CC(OC2CC(OC3CC(C)(O)C(O)C(C)O3)C(O)C(C)O2)C(O)C(C)O1 (stereo unspecified) [Mithramycin A],68.7,29.9,109 (inactive),112 (inactive)
CCC(C)(C)c1ccc(CC(C)CN2CC(C)OC(C)C2)cc1 (stereo unspecified) [Amorolfine],94.1,98.9,94.6 (inactive),110 (inactive)
CCCCCCCCCCCCCC=CC(O)C(CO)NC(=O)CCCCC (stereo unspecified) [C6 Ceramide],100,59.7,151 (active),101 (inactive)
"O=C(OC12CC3CC(CC(C3)C1)C2)c1ccc(NCc2cc(O)ccc2O)cc1 [1-adamantyl 4-[(2,5-dihydroxybenzyl)amino]benzoate]",8.48,62.1,120 (inactive),109 (inactive)
CCCCCCCCC=CCCCCCCCCC(=O)O [10(Z)-Nonadecenoic acid],102,94.1,95.6 (inactive),106 (inactive)
C=C1CCC2C(C)(CO)C(O)CCC2(C)C1CC=C1C(=O)OCC1O (stereo unspecified) [Andrographolide],83.1,68.6,109 (inactive),113 (inactive)
COc1ccc(-c2cc(=S)ss2)cc1 [Anethole-trithione],102,92.7,96.7 (inactive),103 (inactive)
CC(=O)OC1(C(C)=O)CCC2C3C=C(Cl)C4=CC(=O)C5CC5C4(C)C3CCC21C (stereo unspecified) [Cyproterone Acetate],107,93.8,103 (inactive),99.8 (inactive)
CCN(CC)CCNC(=O)c1ccc(NC(C)=O)cc1.Cl [N-Acetylprocainamide hydrochloride],104,110,105 (inactive),116 (inactive)
CN1C(CC(=O)c2ccccc2)CCCC1CC(O)c1ccccc1.Cl (stereo not drawn) [alpha-Lobeline hydrochloride],99.3,108,93.7 (inactive),103 (inactive)
CNCCC(Oc1ccc(C(F)(F)F)cc1)c1ccccc1.Cl (stereo unspecified) [Fluoxetine hydrochloride],93.1,85.7,108 (inactive),122 (inactive)
Cc1c[nH]c(C=C2C(=O)Nc3ccccc32)c1CCC(=O)O,101,102,95.4 (inactive),103 (inactive)
COc1ccc2c(c1)c(CC(=O)O)c(C)n2Cc1ccc(F)cc1 [1-(4-Fluorobenzyl)-5-methoxy-2-methylindole-3-acetic acid],101,95.2,95.4 (inactive),85.5 (inactive)
O=C(O)C=Cc1c[nH]c2ccccc12 [3-Beta-Indoleacrylic acid],97.9,101,94.8 (inactive),95.1 (inactive)
Cl.Cl.NCCNS(=O)(=O)c1cccc2cnccc12 [H-9 dihydrochloride],102,90.7,107 (inactive),100 (inactive)
